Hit rate of the full screen: of about 5,500 compounds, about 2,000 (36%) were called active. Inconclusive results (about 18%) are left out. Cut-off read from the data, not from the text of the source: active = normalized growth mostly below about 0.91 (no sharp cut-off); inconclusive = no clear call, values can overlap the other calls; inactive = mostly above about 0.92. The list shows a part of the results.
Assay: chemical genetic growth profiling, strain panel (AID 1159580);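 note: tested at 20 µM; growth read once vehicle control cultures reached saturation at 30 °C; 1 = growth at the plate median or of vehicle wells; lower values mean less growth of the strain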
Settings: growth OD

Measured: normalized growth

CNC(=O)O/N=C(\C)SC
inactive: S. cerevisiae deletion strains, locus YJR075W, strain HOC1, stronger effect = lower value 0.99 | S. cerevisiae deletion strains, locus YKL009W, strain mrt4, stronger effect = lower value 1.02 | S. cerevisiae deletion strains, locus YKL068W, stronger effect = lower value 0.986 | S. cerevisiae deletion strains, locus YKL085W, strain MDH1 (second series), stronger effect = lower value 0.985 | S. cerevisiae deletion strains, locus YKL085W, strain MDH1, stronger effect = lower value 0.985 | S. cerevisiae deletion strains, locus YKL160W, strain elf1, stronger effect = lower value 1 | S. cerevisiae deletion strains, locus YKL190W, strain CNB1, stronger effect = lower value 1 | S. cerevisiae deletion strains, locus YKR001C, strain vps1, stronger effect = lower value 0.999 | S. cerevisiae deletion strains, locus YKR026C, strain gcn3, stronger effect = lower value 0.999 | S. cerevisiae deletion strains, locus YKR091W, strain srl3, stronger effect = lower value 1 | S. cerevisiae deletion strains, locus YLL001W, strain dnm1, stronger effect = lower value 1 | S. cerevisiae deletion strains, locus YLL026W, stronger effect = lower value 1 | S. cerevisiae deletion strains, locus YLL041C, strain sdh2, stronger effect = lower value 0.999 | S. cerevisiae deletion strains, locus YLR027C, strain aat2, stronger effect = lower value 0.987 | S. cerevisiae deletion strains, locus YLR039C, strain RIC1, stronger effect = lower value 1.01 | S. cerevisiae deletion strains, locus YLR058C, strain SHM2, stronger effect = lower value 1.01 | S. cerevisiae deletion strains, locus YLR102C, strain apc9, stronger effect = lower value 0.99 | S. cerevisiae deletion strains, locus YLR113W, strain HOG1, stronger effect = lower value 1.01 | S. cerevisiae deletion strains, locus YLR221C, strain rsa3, stronger effect = lower value 1 | S. cerevisiae deletion strains, locus YLR258W, strain gsy2, stronger effect = lower value 0.994 | S. cerevisiae deletion strains, locus YLR262C, strain YPT6 (second series), stronger effect = lower value 1.03 | S. cerevisiae deletion strains, locus YLR262C, strain YPT6, stronger effect = lower value 1.05 | S. cerevisiae deletion strains, locus YLR268W, strain sec22, stronger effect = lower value 0.994 | S. cerevisiae deletion strains, locus YLR320W, strain mms22, stronger effect = lower value 0.995 | S. cerevisiae deletion strains, locus YLR330W, strain CHS5, stronger effect = lower value 1.01 | S. cerevisiae deletion strains, locus YLR342W, strain FKS1 (second series), stronger effect = lower value 1.02 | S. cerevisiae deletion strains, locus YLR342W, strain FKS1, stronger effect = lower value 0.997 | S. cerevisiae deletion strains, locus YLR357W, strain rsc2, stronger effect = lower value 0.983 | S. cerevisiae deletion strains, locus YLR370C, strain arc18, stronger effect = lower value 1 | S. cerevisiae deletion strains, locus YLR371W, strain rom2, stronger effect = lower value 0.98 | S. cerevisiae deletion strains, locus YLR384C, strain iki3, stronger effect = lower value 1 | S. cerevisiae deletion strains, locus YLR418C, strain cdc73, stronger effect = lower value 1.01 | S. cerevisiae deletion strains, locus YML016C, strain PPZ1, stronger effect = lower value 1.01 | S. cerevisiae deletion strains, locus YML032C, strain rad52, stronger effect = lower value 0.981 | S. cerevisiae deletion strains, locus YML120C, strain ndi1, stronger effect = lower value 1.01 | S. cerevisiae deletion strains, locus YML124C, strain tub3, stronger effect = lower value 0.978 | S. cerevisiae deletion strains, locus YMR058W, strain fet3, stronger effect = lower value 1 | S. cerevisiae deletion strains, locus YMR078C, strain ctf18, stronger effect = lower value 0.985 | S. cerevisiae deletion strains, locus YMR125W, strain sto1, stronger effect = lower value 0.999 | S. cerevisiae deletion strains, locus YMR129W, stronger effect = lower value 0.999 | S. cerevisiae deletion strains, locus YMR205C, strain PFK2, stronger effect = lower value 1.01 | S. cerevisiae deletion strains, locus YMR223W, strain ubp8, stronger effect = lower value 0.991 | S. cerevisiae deletion strains, locus YMR231W, strain pep5, stronger effect = lower value 0.982 | S. cerevisiae deletion strains, locus YMR263W, strain SAP30, stronger effect = lower value 1.02 | S. cerevisiae deletion strains, locus YMR307W, strain GAS1, stronger effect = lower value 1.02 | S. cerevisiae deletion strains, locus YNL067W, strain RPL9B, stronger effect = lower value 1.01 | S. cerevisiae deletion strains, locus YNL071W, strain lat1, stronger effect = lower value 1.01 | S. cerevisiae deletion strains, locus YNL128W, strain TEP1, stronger effect = lower value 1.01 | S. cerevisiae deletion strains, locus YNL153C, strain GIM3, stronger effect = lower value 0.996 | S. cerevisiae deletion strains, locus YNL183C, strain NPR1, stronger effect = lower value 0.997 | S. cerevisiae deletion strains, locus YNL209W, strain ssb2, stronger effect = lower value 0.996 | S. cerevisiae deletion strains, locus YNL233W, strain BNI4, stronger effect = lower value 1.03 | S. cerevisiae deletion strains, locus YNL248C, strain rpa49, stronger effect = lower value 1 | S. cerevisiae deletion strains, locus YNL250W, strain rad50, stronger effect = lower value 0.974 | S. cerevisiae deletion strains, locus YNL271C, strain bni1, stronger effect = lower value 0.991 | S. cerevisiae deletion strains, locus YNL298W, strain CLA4, stronger effect = lower value 0.988 | S. cerevisiae deletion strains, locus YNL307C, strain MCK1, stronger effect = lower value 0.981 | S. cerevisiae deletion strains, locus YNL322C, strain KRE1 (second series), stronger effect = lower value 0.995 | S. cerevisiae deletion strains, locus YNL322C, strain KRE1, stronger effect = lower value 1.01 | S. cerevisiae deletion strains, locus YNR049C, strain mso1, stronger effect = lower value 0.998 | S. cerevisiae deletion strains, locus YNR052C, strain pop2, stronger effect = lower value 0.988 | S. cerevisiae deletion strains, locus YOL006C, strain TOP1, stronger effect = lower value 1.07 | S. cerevisiae deletion strains, locus YOL012C, strain htz1 0.858 | S. cerevisiae deletion strains, locus YOL147C, strain pex11, stronger effect = lower value 0.976 | S. cerevisiae deletion strains, locus YOR001W, strain rrp6, stronger effect = lower value 0.989 | S. cerevisiae deletion strains, locus YOR061W, strain CKA2, stronger effect = lower value 1.01 | S. cerevisiae deletion strains, locus YOR069W, strain VPS5, stronger effect = lower value 1 | S. cerevisiae deletion strains, locus YOR070C, strain gyp1, stronger effect = lower value 0.995 | S. cerevisiae deletion strains, locus YOR080W, strain dia2, stronger effect = lower value 0.996 | S. cerevisiae deletion strains, locus YOR083W, strain WHI5, stronger effect = lower value 1 | S. cerevisiae deletion strains, locus YOR106W, strain vam3, stronger effect = lower value 1.01 | S. cerevisiae deletion strains, locus YOR136W, strain idh2, stronger effect = lower value 0.978 | S. cerevisiae deletion strains, locus YOR144C, strain elg1, stronger effect = lower value 0.977 | S. cerevisiae deletion strains, locus YOR184W, strain ser1, stronger effect = lower value 0.993 | S. cerevisiae deletion strains, locus YOR231W, strain MKK1, stronger effect = lower value 1.05 | S. cerevisiae deletion strains, locus YOR265W, strain rbl2, stronger effect = lower value 1.02 | S. cerevisiae deletion strains, locus YOR270C, strain vph1, stronger effect = lower value 1.02 | S. cerevisiae deletion strains, locus YOR290C, strain snf2, stronger effect = lower value 0.981 | S. cerevisiae deletion strains, locus YOR316C, strain cot1, stronger effect = lower value 0.983 | S. cerevisiae deletion strains, locus YPL051W, strain arl3, stronger effect = lower value 1.02 | S. cerevisiae deletion strains, locus YPL055C, strain LGE1, stronger effect = lower value 1.03 | S. cerevisiae deletion strains, locus YPL078C, strain atp4, stronger effect = lower value 0.997 | S. cerevisiae deletion strains, locus YPL106C, strain sse1, stronger effect = lower value 0.982 | S. cerevisiae deletion strains, locus YPL240C, strain hsp82, stronger effect = lower value 0.998 | S. cerevisiae deletion strains, locus YPL241C, strain CIN2, stronger effect = lower value 1 | S. cerevisiae deletion strains, locus YPL256C, strain CLN2, stronger effect = lower value 1.05 | S. cerevisiae deletion strains, locus YPR119W, strain clb2, stronger effect = lower value 0.985 | S. cerevisiae deletion strains, locus YPR141C, strain kar3, stronger effect = lower value 0.989 | S. cerevisiae deletion strains, locus YPR163C, strain tif3, stronger effect = lower value 0.976 | S. cerevisiae deletion strains, locus YPR167C, strain met16, stronger effect = lower value 0.986 | S. cerevisiae deletion strains, strain wtn01, stronger effect = lower value 0.997 | S. cerevisiae strains, strain wild type, stronger effect = lower value 1

From PubChem BioAssay AID1159580 (chemical genetic matrix, 2015)
